Rows were chosen to be rich in hits. Some 21% of all compounds tested hit in one or more screens of this group.
DRD3 antagonist: qHTS of D3 Dopamine Receptor Antagonist: qHTS; D(3) dopamine receptor (Homo sapiens), P35462; D3R cells, DiscoveRx beta-arrestin luminescence, antagonist mode; active compounds read low; max response, negative = inhibition, %; 360,000 tested, 2.5% active; in the data active means max response below about -50%; inconclusive means no clear call, values can overlap the other calls; further: on the % scale 0 is the no-effect control and ±100 the full control effect
Target sequence (P35462 whole entry, looked up): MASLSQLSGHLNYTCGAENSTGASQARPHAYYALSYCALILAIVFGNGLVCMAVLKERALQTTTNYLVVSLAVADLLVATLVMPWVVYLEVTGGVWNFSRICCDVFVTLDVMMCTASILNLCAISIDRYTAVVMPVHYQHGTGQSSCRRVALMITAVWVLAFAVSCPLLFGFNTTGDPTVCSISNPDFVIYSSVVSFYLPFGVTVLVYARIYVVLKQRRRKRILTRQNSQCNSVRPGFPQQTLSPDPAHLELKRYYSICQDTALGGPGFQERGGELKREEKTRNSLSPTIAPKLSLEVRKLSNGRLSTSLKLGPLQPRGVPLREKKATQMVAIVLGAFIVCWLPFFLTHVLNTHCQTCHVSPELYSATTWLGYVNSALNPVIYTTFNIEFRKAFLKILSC
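Cells plated overnight at 1500 cells/well, then exposed to library compounds with dopamine controls for 90 minutes at 37 degrees C. DiscoveRx reagent added for 30–60 minutes at room temperature; luminescence read, quantitative HTS format.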
TDP1 cell noCPT: qHTS for Inhibitors of human tyrosyl-DNA phosphodiesterase 1 (TDP1): qHTS in cells in absence of CPT | DT40 Tdp1-/- hTDP1 cells, no CPT, ATP luminescence, 48 h | Potency, µM (top dose mostly 46.2 µM), inactives show at the top dose activity change, negative = growth inhibition, most hits filed as inhibitors | 420,000 tested, 15% active | AID 686978, 2013; further: potency means the concentration at half of the fitted maximal effect; on the % scale 0 is the no-effect control and ±100 the full control effect; nearly all actives have a fitted effect of over 55% in size
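Compound effects on proliferation are scored in DT40 Tdp1-/-;hTDP1 cells in the absence of CPT. ATP levels (CellTiter-Glo luminescence) are recorded after a ≥48 hr, 37 °C incubation.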
DT40 TDP1 CPT: qHTS for Inhibitors of human tyrosyl-DNA phosphodiesterase 1 (TDP1): qHTS in cells in presence of CPT. Potency, µM (top dose mostly 46.2 µM), inactives show top-dose activity change, negative = growth inhibition, hits mostly inhibitors. 420,000 tested, 12% active. chicken DT40 Tdp1-/-;hTDP1 cells + 20 nM CPT, ATP luminescence, 48 h; further: potency means the concentration at half of the fitted maximal effect; on the % scale 0 is the no-effect control and ±100 the full control effect; nearly all actives have a fitted effect of over 55% in size
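Cell growth measured by CellTiter-Glo luminescence after a minimum 48 h, 37 C compound exposure with 20 nM CPT in Tdp1-knockout DT40 cells stably expressing hTDP1, seeded 400/well; qHTS titration format.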
ClpP mod: qHTS Assay for Activators of ClpP; purified B. subtilis ClpP, FRET peptide cleavage, 20 min; Potency, µM (top dose mostly 57.5 µM), for inactives: top-dose activity change, negative = active; ATP-dependent Clp protease proteolytic subunit (Bacillus subtilis (strain 168)), P80244; 340,000 tested, 1.9% active; active means well fitted falling curve with a large enough effect; inconclusive means small, poorly fitted or top-dose-only effect; inactive means no such curve, though single readings can be large or run the other way; further: potency means the concentration at half of the fitted maximal effect; the source files actives as falling curves though it sought activators and does not explain the sign; nearly all actives have a fitted effect of over 65% in size
Target sequence (P80244 whole entry, looked up): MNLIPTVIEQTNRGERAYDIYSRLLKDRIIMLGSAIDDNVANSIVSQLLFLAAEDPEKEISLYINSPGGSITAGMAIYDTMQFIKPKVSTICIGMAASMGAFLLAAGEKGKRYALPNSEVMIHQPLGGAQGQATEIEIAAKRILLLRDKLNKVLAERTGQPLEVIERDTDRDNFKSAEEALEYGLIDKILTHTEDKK
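Purified B. subtilis ClpP, 10 microg/mL final in Tris/HCl pH8 with KCl, BSA, glycerol and Tween-20, cleaved an Abz/nitrotyrosine-quenched decapeptide. Fluorescence (ex 320, em 430) was read at 0 and 20 min at room temperature. Delta was normalized to 5.8 microM ADEP and DMSO/no-enzyme controls.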
D3 ag: qHTS of D3 Dopamine Receptor Agonist: qHTS. max activation, %. 410,000 tested, 0.58% active. D3R DiscoveRx beta-arrestin cells, luminescence, 90 min. AID 652048, 2013; in the data active means max activation above about 30%; further: 0% is about no effect
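Agonist mode: compounds and dopamine controls were applied to plated cells for 90 min at 37 degrees C after an overnight attachment at 1500 cells/well. Luminescent read-out followed 30 - 60 minutes at room temperature with DiscoveRx detection reagent.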
IL-1B inflam inh: qHTS for Inhibitors of Inflammasome Signaling: IL-1-beta AlphaLISA Primary Screen; activity change, % at 57.5 µM; 360,000 tested, 4.7% active; THP-1 LPS/ATP IL-1B secretion, AlphaLISA, 16 h; active compounds read low; in the data active means activity change below about -50%; inconclusive means mostly about -30% to -49%; further: on the % scale 0 is the no-effect control and ±100 the full control effect
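Secreted IL-1B measured by AlphaLISA bead assay after 16 h compound exposure of THP-1 cells; compounds (final up to 57.5 uM) added 1 h before LPS (250 ng/mL) and ATP (1.25 mM) stimulation; lower signal means less secretion.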
Numbers without * were called inactive; i = inactive; ? = inconclusive; / = no result shown. Unless noted, the call rests on the fitted dose curve; in most records, active means well fitted inhibition curve with a large enough effect; inconclusive means small, poorly fitted or top-dose-only effect; inactive means flat fitted curve, though single readings scatter.

SMILES | DRD3 antagonist | TDP1 cell noCPT | DT40 TDP1 CPT | ClpP mod | D3 ag | IL-1B inflam inh
CN(c1ccccc1)c1ncnc2c1ncn2C | -6 | -8% | -23% | 1% | 0 | -10
COc1ccc(-n2cnnc2SCC(=O)Nc2cccc(S(=O)(=O)N3CCCCC3)c2)cc1 | -21 | ? | 10% | -1% | -1 | -16
CC(CNC(=O)c1ccccc1[N+](=O)[O-])NC(=O)c1ccccc1[N+](=O)[O-] (stereo not drawn) | 5 | -3% | 1% | / | 5 | 17
CCOc1nc(-c2ccc(C)cc2)ccc1-c1noc(COC)n1 | -11 | ? | -6% | 32µM* | 7 | 42
Cc1cccc(NC(=O)CCN2CCN(C/C=C/c3ccccc3)CC2)c1 | -64* | 21µM* | ? | -1% | 7 | -77*
CCOC(=O)C1(Cc2ccc(OC)cc2)CCN(C(=O)c2ccc3[nH]ccc3c2)CC1 | -23 | 7.3µM* | 9.2µM* | 2% | -6 | -4
O=C(/C=C/c1ccc(Cl)cc1)Nc1ccc(N2CCCCC2)cc1 | -6 | 0% | -13% | 2% | 2 | 20
COc1ccc(NC(=O)NNC(=O)C(C)Oc2ccc3ccccc3c2)cc1OC (stereo not drawn) | -12 | -5% | 9% | -9% | -1 | i
CCn1ncc(S(=O)(=O)N2CCN(c3cccc(OC)c3)CC2)c1C | -26 | 6% | 5% | 0% | -20 | 14
Cc1ccc2[nH]c(C(=O)N3CCN(c4cccc(Cl)c4)CC3)cc2c1 | 8 | -20% | -8% | / | 2 | 12
CCC(=O)n1nc(-c2ccc(Cl)cc2)nc1NCc1ccccc1 | -15 | 16µM* | 15µM* | 9% | -6 | -17
CCCCSc1nc(-c2ccc(OC)cc2)ccc1C#N | / | / | / | 4% | 1 | /
Clc1ccc(CCNC(c2ccc(Cl)cc2)c2nnc(-c3ccccc3)o2)cc1 (stereo not drawn) | / | 23µM* | ? | -2% | -11 | /
COc1cccc(NC(=O)CN(C)C(=O)CNC(=O)c2ccc3ccccc3c2)c1 | 6 | 5% | -1% | -5% | 1 | -100*
O=C(NCCCN1CCCC1)[C@H](CSCc1ccccc1)N1Cc2ccccc2C1=O | -60* | 29µM* | ? | / | -16 | -30
Cc1cccc(Cn2c(Sc3nc(C)cs3)nc3c2c(=O)[nH]c(=O)n3C)c1 | 15 | 18µM* | ? | 0% | -2 | 26
Cc1cc(C)n(-c2ccnc3cc(Cl)ccc23)n1 | 21 | 4% | -24% | 2% | 1 | 0
CC1CCN(S(=O)(=O)c2ccc3c(ccc(=O)n3CC(=O)NCc3ccccc3Cl)c2)CC1 | / | ? | 18µM* | -10% | -8 | /
CCOCCCNC(=O)C(c1ccc(C)cc1)N(Cc1cccs1)C(=O)c1ccc(NC(C)=O)cc1 (stereo not drawn) | / | 18µM* | 21µM* | -2% | 7 | /
CCC(C)NC(=O)c1ccc(N2CC3CC(C2)c2cccc(=O)n2C3)c(NC(=O)c2c(F)cccc2F)c1 (stereo not drawn) | 38 | ? | ? | -2% | -3 | -16
CCc1ccc(C2C3=C(CC(C)(C)CC3=O)OC3=C2C(=O)CC(C)(C)C3)cc1 | 17 | 23µM* | ? | / | 6 | -14
CCOC(=O)c1sc(NC(=O)Nc2ccc(F)cc2)nc1C | 22 | ? | ? | 1% | 11 | /
CNC(=O)C12CC3CC(C1)CC(c1ccc(C)cc1)(C3)C2 | 5 | -24% | -11% | -2% | -3 | 4
Cc1ccc(CC(=O)O/N=C(\N)Cc2ccc([N+](=O)[O-])cc2)cc1 | 3 | -27% | 7% | / | -3 | -10
CC(C)Sc1oc(-c2ccco2)nc1S(=O)(=O)c1ccc(F)cc1 | 2 | ? | ? | -5% | 0 | -7
SMILES | DRD3 antagonist | TDP1 cell noCPT | DT40 TDP1 CPT | ClpP mod | D3 ag | IL-1B inflam inh
COC(=O)C1=C(C)NC(C)=C(C(=O)OC)C1c1ccco1 | 6 | 1% | -8% | -11% | -2 | 2
CN(C)S(=O)(=O)c1cccc(NC(=O)CO/N=C(\N)c2ccccc2)c1 | 0 | ? | -22% | 1% | 4 | 4
NC(=O)c1ccsc1NC(=O)COC(=O)C1CC2CCCC(C1)C2=O (stereo not drawn) | -13 | -6% | -3% | / | 3 | 20
Cn1c(=O)c2cc(NC(=O)Nc3cccnc3)ccc2n1Cc1cccc(C(F)(F)F)c1 | 8 | ? | ? | 5% | 3 | 49
Cc1cc(C(=O)CSc2nc(N)cc(N)n2)c(C)n1CCc1ccc(F)cc1 | 40 | ? | ? | 1% | 0 | -66*
Cc1ccc(N(Cc2cccs2)C(=O)c2ccccc2[N+](=O)[O-])cc1 | / | 9.2µM* | 15µM* | -2% | 2 | /
CC(C)Nc1ncnc2c1ncn2[C@H]1CN(Cc2ccc3c(c2)OCO3)C[C@@H](CO)O1 | 26 | -12% | -1% | -3% | 2 | 3
Cc1nc(N2CCN(S(=O)(=O)c3cccc4nonc34)CC2)c2c3c(sc2n1)CCCC3 | -8 | 16µM* | ? | -2% | -12 | -3
CC(=O)c1ccc(S(=O)(=O)NC2CC(=O)N(c3ccc(C)c(C)c3)C2)cc1 (stereo not drawn) | 7 | 15µM* | 15µM* | / | -4 | 6
C#CCOCCOCCOCCNc1nc(N2CCN(C(=O)CCCCCCCCCCNC(=O)Cn3cc(C[C@@H](C)O)nn3)CC2)nc(N2CCN(C(=O)CCCCCCCCCCNC(=O)[C@@H]([C@H](C)CC)n3cc(CCCCCN)nn3)CC2)n1 | -25 | 5.8µM* | 13µM* | 1% | -33 | -105*
Cc1cccc2c1NC(=O)/C2=C\C(=O)c1cccs1 | -21 | 4.6µM* | 4.6µM* | -1% | -7 | -122*
CCc1nnc(NC(=O)c2ccc3ncsc3c2)s1 | -4 | -20% | 2% | 3% | 3 | -11
CC(=O)Nc1cc(-c2ccc(C(=O)N3CCOCC3)cc2)cn2c(-c3cccc(C(F)(F)F)c3)cnc12 | 12 | 15µM* | ? | ? | 4 | 0
Cc1[nH]n(C(N)=S)c(=O)c1C(c1ccccc1)C(C#N)C#N (stereo not drawn) | 6 | 1.5µM* | 1.5µM* | 0% | 3 | -10
COc1ccc(NC(=O)c2cnc(SCC(=O)NCCc3ccccc3)n(C)c2=O)cc1 | -3 | -27% | ? | 3% | -5 | 12
COc1cccc(C(=O)NC23CC4CC(CC(C4)C2)C3)c1 | 1 | -21% | -19% | / | -2 | -23
CCCCn1c(N)c(N(CCOC)C(=O)CSCc2ccc(C)cc2)c(=O)[nH]c1=O | -21 | -10% | -7% | ? | -16 | 3
Cc1ccc(-c2csc(NC(=O)c3ccc(-c4ccccc4)cc3)n2)o1 | 62 | ? | 16µM* | -22% | 6 | -23
